# From PubChem BioAssay (EPA / NIEHS)
# Active and inactive are the calls of the source. How the source made its calls: active means hit-call score of the fitted dose curve at least 0.9, where 1 is the maximum; inactive means score below 0.9.
# Experiments:
# [1] = CEETOX_H295R_OHPREG: CeeTox H295R High-throughput Steroidogenesis Assay for OH-Pregnenolone (OHPREG) (AID 2283434); conditions: actives raise or lower the signal
# Procedure, shortened: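 Readout: HPLC-MS/MS of 17alpha-hydroxypregnenolone in medium after 48 h chemical exposure of H295R cells pretreated with forskolin. Values fitted bidirectionally relative to DMSO; chemicals reducing viability to 20–70% were retested after 10-fold dilution.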
# [2] = CEETOX_H295R_OHPROG: CeeTox H295R High-throughput Steroidogenesis Assay for OH-Progesterone (OHPROG) (AID 2283435); conditions: actives raise or lower the signal;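 on AC50: human adrenal H295R cells primed 48 h with 10 µM forskolin; 17alpha-hydroxyprogesterone secreted into medium measured by HPLC-MS/MS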
# Procedure, shortened: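 Human adrenocortical H295R cells, passage 10 or lower, were treated with chemical for 48 h after forskolin priming, and hormone output in the medium was quantified by LC-MS/MS.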
# [3] = CEETOX_H295R_CORTIC: CeeTox H295R High-throughput Steroidogenesis Assay for Corticosterone (CORTIC) (AID 2283437); conditions: actives raise or lower the signal;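 further: corticosterone secreted into medium quantified by mass spectrometry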;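 on AC50: human H295R adrenal cells prestimulated with forskolin before chemical exposure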
# Procedure, shortened: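 Steps: seed H295R, adhere overnight; 10 uM forskolin 48 h; replace with chemical (0.1% DMSO) 48 h; extract medium with MTBE; quantify corticosterone by HPLC-MS/MS; score bidirectionally vs DMSO.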
# [4] = CEETOX_H295R_CORTISOL: CeeTox H295R High-throughput Steroidogenesis Assay for Cortisol (AID 2283438); conditions: actives raise or lower the signal;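 further: cortisol secreted into medium quantified by LC-MS/MS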
# Procedure, shortened: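 Steroidogenesis in H295R, per modified OECD 456: 48 h forskolin (10 uM), then 48 h exposure, 0.1% DMSO. Cortisol by extraction and tandem MS; viability by MTT (570/650 nm); cytotoxic chemicals diluted and re-tested.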
# [5] = read-out: Tumor necrosis factor receptor superfamily member 6 (Homo sapiens) (UniProt P25445); test: LTEA_HepaRG_FAS: Life Technologies and Expression Analysis (LTEA) Assay for Fas cell surface death receptor (FAS) using HepaRG (AID 2283447); conditions: mRNA level, 48 h; actives raise or lower the signal
# Procedure, shortened: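 Differentiated human HepaRG cells, pre-cultured 48 h, were exposed in duplicate for 48 h to 8-point half-log concentrations (top 100 uM, 0.5% DMSO) in serum-free induction medium; FAS mRNA measured by qRT-PCR, normalized to ACTB/GAPDH/POLR2A, bidirectional fit versus DMSO.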
# [6] = read-out: Fatty acid synthase (Homo sapiens) (UniProt P49327); test: LTEA_HepaRG_FASN: Life Technologies and Expression Analysis (LTEA) Assay for Fatty Acid Synthase (FASN) using HepaRG (AID 2283448); conditions: mRNA level, 48 h; actives raise or lower the signal
# Procedure, shortened: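 In human HepaRG cultures, 48 h chemical exposure (up to 100 uM, 0.5% DMSO) preceded TaqMan qRT-PCR of FASN.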
# [7] = read-out: Cyclin D2 (CCND2), CCND2 (gene 894); test: LTEA_HepaRG_CCND2: Life Technologies and Expression Analysis (LTEA) Assay for Cyclin D2 (CCND2) using HepaRG (AID 2283449); conditions: mRNA level, 48 h; actives raise or lower the signal;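 further: CCND2 transcript measured by TaqMan qRT-PCR and normalised to three housekeeping genes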
# Procedure, shortened: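 In this HepaRG study, an eight-point concentration series (max 100 uM, 0.5% DMSO) is applied for 48 h. CCND2 mRNA change is derived by qRT-PCR normalised to ACTB, GAPDH and POLR2A.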
# [8] = read-out: Cyclin Dependent Kinase Inhibitor 1A (CDKN1A), CDKN1A (gene 1026); test: LTEA_HepaRG_CDKN1A: Life Technologies and Expression Analysis (LTEA) Assay for Cyclin Dependent Kinase Inhibitor 1A (CDKN1A) using HepaRG (AID 2283450); conditions: mRNA level, 48 h; actives raise or lower the signal
# Procedure, shortened: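 Gain or loss of CDKN1A transcript is scored by bidirectional fitting against 0.5% DMSO vehicle. Human HepaRG cultures receive chemicals for 48 h across an 8-point series peaking at 100 uM; expression comes from qRT-PCR.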
# [9] = read-out: Cyclin D1 (CCND1), CCND1 (gene 595); test: LTEA_HepaRG_CCND1: Life Technologies and Expression Analysis (LTEA) Assay for Cyclin D1 (CCND1) using HepaRG (AID 2283451); conditions: mRNA level, 48 h; actives raise or lower the signal;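 on AC50: TaqMan qRT-PCR transcript level normalised to ACTB GAPDH and POLR2A housekeeping genes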
# Procedure, shortened: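 Expression change is measured by qRT-PCR in HepaRG cells after 48 h treatment across eight concentrations topping at 100 uM, with duplicate wells and DMSO (0.5%) serving as baseline for bidirectional fitting.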
# [10] = read-out: catalase (CAT), CAT (gene 847); test: LTEA_HepaRG_CAT: Life Technologies and Expression Analysis (LTEA) Assay for catalase (CAT) using HepaRG (AID 2283452); conditions: mRNA level, 48 h; actives raise or lower the signal
# Procedure, shortened: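 Differentiated HepaRG cells in serum-free induction medium were dosed 48 h in duplicate, eight half-log concentrations from 100 uM in 0.5% DMSO. Transcript measured by TaqMan qRT-PCR, normalised to ACTB/GAPDH/POLR2A, fitted bidirectionally against DMSO.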
# [11] = read-out: flavin-containing dimethylaniline monooxygenases 3 (FMO3), FMO3 (gene 2328); test: LTEA_HepaRG_FMO3: Life Technologies and Expression Analysis (LTEA) Assay for flavin-containing dimethylaniline monooxygenases 3 (FMO3) using HepaRG (AID 2283453); conditions: mRNA level, 48 h; actives raise or lower the signal;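 on AC50: FMO3 transcript by TaqMan qRT-PCR normalized to ACTB GAPDH and POLR2A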
# Procedure, shortened: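 Eight-point concentration-response in serum-free HepaRG cultures (top 100 uM, 0.5% DMSO, 48 h). Read-out: FMO3 mRNA level normalized to three endogenous control genes, fitted bidirectionally versus vehicle.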
# [12] = read-out: Cytochrome P450 (CYP1A1), CYP1A1 (gene 1543); test: LTEA_HepaRG_CYP1A1: Life Technologies and Expression Analysis (LTEA) Assay for Cytochrome P450 (CYP1A1) using HepaRG (AID 2283454); conditions: mRNA level, 48 h; actives raise or lower the signal
# Procedure, shortened: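 Using HepaRG cultures with 0.5% DMSO as vehicle, eight-concentration exposures (max 100 uM) lasted 48 h. Transcript levels were measured by TaqMan qRT-PCR and normalized to ACTB, GAPDH and POLR2A.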
# [13] = read-out: CFLAR gene, CFLAR (gene 8837); test: LTEA_HepaRG_CFLAR: Life Technologies and Expression Analysis (LTEA) Assay for CFLAR gene using HepaRG (AID 2283455); conditions: mRNA level, 48 h; actives raise or lower the signal
# Procedure, shortened: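 Gain- or loss-of-signal changes in CFLAR transcript were fitted bidirectionally relative to 0.5% DMSO. Cells (HepaRG, duplicate wells) were dosed for 48 h across eight half-log concentrations topping at 100 uM; quantitation by TaqMan qRT-PCR.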
# [14] = read-out: Forkhead box O1 (FOXO1), FOXO1 (gene 2308); test: LTEA_HepaRG_FOXO1: Life Technologies and Expression Analysis (LTEA) Assay for Forkhead box O1 (FOXO1) using HepaRG (AID 2283456); conditions: mRNA level, 48 h; actives raise or lower the signal
# Procedure, shortened: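 Using one lot of HepaRG hepatic cells kept in 0.5% DMSO, the team applied test chemicals in duplicate, half-log dilutions from 100 uM, for 48 h. Expression, normalised to ACTB/GAPDH/POLR2A, was compared with vehicle in either direction.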
# [15] = read-out: growth arrest and DNA damage 45 (GADD45A), GADD45A (gene 1647); test: LTEA_HepaRG_GADD45A: Life Technologies and Expression Analysis (LTEA) Assay for growth arrest and DNA damage 45 (GADD45A) using HepaRG (AID 2283458); conditions: mRNA level, 48 h; actives raise or lower the signal
# Procedure, shortened: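 Eight-point concentration-response in HepaRG cells: 48 h chemical exposure, 0.5% DMSO vehicle, top dose 100 uM. Normalized qRT-PCR mRNA readout with bidirectional fitting relative to DMSO.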
# [16] = CEETOX_H295R_ESTRADIOL: CeeTox H295R High-throughput Steroidogenesis Assay for Estradiol (AID 2283440); conditions: actives raise or lower the signal;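 further: estradiol secreted into medium quantified by LC-MS/MS after dansyl derivatisation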
# Procedure, shortened: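 Readout is estradiol in conditioned medium, quantified by reverse-phase HPLC-MS/MS against a 7-point standard curve. Cells: H295R, forskolin-stimulated, then dosed 48 h in 0.1% DMSO; activity fitted in both directions relative to DMSO.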
# [17] = CEETOX_H295R_ESTRONE: CeeTox H295R High-throughput Steroidogenesis Assay for Estrone (AID 2283441); conditions: actives raise or lower the signal;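 further: estrone secreted into medium measured by LC-MS/MS after dansyl derivatization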
# Procedure, shortened: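 Forskolin-stimulated H295R cells are treated 48 h with chemical, and estrone in the medium is measured by LC-MS/MS. Activity is fitted in both directions relative to DMSO controls, with chemicals diluted until MTT viability reaches at least 70%.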
# [18] = read-out: Forkhead box O3 (FOXO3), FOXO3 (gene 2309); test: LTEA_HepaRG_FOXO3: Life Technologies and Expression Analysis (LTEA) Assay for Forkhead box O3 (FOXO3) using HepaRG (AID 2283459); conditions: mRNA level, 48 h; actives raise or lower the signal
# Procedure, shortened: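 Gene-expression endpoint: FOXO3 transcript level by qRT-PCR in HepaRG cultures treated 48 h with chemicals up to 100 uM (half-log, 0.5% DMSO vehicle).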
# [19] = CEETOX_H295R_ANDR: CeeTox H295R High-throughput Steroidogenesis Assay for Androstenedione (ANDR) (AID 2283436); conditions: actives raise or lower the signal;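 further: human H295R adrenal cells exposed for 48 h with androstenedione measured in medium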
# Procedure, shortened: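 Steroidogenesis in H295R adrenal cells after 48 h dosing; androstenedione quantified by LC-MS/MS, with DMSO as negative control and baseline for bidirectional curve fitting.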
# [20] = CEETOX_H295R_TESTO: CeeTox H295R High-throughput Steroidogenesis Assay for Testosterone (TESTO) (AID 2283457); conditions: actives raise or lower the signal
# Procedure, shortened: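 Steroidogenesis in H295R cells following OECD 456 with minor changes; 48 h exposure. Medium testosterone by HPLC-MS/MS, DMSO as baseline, with MTT viability run in parallel.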
# Fatty acid synthase (Homo sapiens), sequence (P49327 whole entry, looked up): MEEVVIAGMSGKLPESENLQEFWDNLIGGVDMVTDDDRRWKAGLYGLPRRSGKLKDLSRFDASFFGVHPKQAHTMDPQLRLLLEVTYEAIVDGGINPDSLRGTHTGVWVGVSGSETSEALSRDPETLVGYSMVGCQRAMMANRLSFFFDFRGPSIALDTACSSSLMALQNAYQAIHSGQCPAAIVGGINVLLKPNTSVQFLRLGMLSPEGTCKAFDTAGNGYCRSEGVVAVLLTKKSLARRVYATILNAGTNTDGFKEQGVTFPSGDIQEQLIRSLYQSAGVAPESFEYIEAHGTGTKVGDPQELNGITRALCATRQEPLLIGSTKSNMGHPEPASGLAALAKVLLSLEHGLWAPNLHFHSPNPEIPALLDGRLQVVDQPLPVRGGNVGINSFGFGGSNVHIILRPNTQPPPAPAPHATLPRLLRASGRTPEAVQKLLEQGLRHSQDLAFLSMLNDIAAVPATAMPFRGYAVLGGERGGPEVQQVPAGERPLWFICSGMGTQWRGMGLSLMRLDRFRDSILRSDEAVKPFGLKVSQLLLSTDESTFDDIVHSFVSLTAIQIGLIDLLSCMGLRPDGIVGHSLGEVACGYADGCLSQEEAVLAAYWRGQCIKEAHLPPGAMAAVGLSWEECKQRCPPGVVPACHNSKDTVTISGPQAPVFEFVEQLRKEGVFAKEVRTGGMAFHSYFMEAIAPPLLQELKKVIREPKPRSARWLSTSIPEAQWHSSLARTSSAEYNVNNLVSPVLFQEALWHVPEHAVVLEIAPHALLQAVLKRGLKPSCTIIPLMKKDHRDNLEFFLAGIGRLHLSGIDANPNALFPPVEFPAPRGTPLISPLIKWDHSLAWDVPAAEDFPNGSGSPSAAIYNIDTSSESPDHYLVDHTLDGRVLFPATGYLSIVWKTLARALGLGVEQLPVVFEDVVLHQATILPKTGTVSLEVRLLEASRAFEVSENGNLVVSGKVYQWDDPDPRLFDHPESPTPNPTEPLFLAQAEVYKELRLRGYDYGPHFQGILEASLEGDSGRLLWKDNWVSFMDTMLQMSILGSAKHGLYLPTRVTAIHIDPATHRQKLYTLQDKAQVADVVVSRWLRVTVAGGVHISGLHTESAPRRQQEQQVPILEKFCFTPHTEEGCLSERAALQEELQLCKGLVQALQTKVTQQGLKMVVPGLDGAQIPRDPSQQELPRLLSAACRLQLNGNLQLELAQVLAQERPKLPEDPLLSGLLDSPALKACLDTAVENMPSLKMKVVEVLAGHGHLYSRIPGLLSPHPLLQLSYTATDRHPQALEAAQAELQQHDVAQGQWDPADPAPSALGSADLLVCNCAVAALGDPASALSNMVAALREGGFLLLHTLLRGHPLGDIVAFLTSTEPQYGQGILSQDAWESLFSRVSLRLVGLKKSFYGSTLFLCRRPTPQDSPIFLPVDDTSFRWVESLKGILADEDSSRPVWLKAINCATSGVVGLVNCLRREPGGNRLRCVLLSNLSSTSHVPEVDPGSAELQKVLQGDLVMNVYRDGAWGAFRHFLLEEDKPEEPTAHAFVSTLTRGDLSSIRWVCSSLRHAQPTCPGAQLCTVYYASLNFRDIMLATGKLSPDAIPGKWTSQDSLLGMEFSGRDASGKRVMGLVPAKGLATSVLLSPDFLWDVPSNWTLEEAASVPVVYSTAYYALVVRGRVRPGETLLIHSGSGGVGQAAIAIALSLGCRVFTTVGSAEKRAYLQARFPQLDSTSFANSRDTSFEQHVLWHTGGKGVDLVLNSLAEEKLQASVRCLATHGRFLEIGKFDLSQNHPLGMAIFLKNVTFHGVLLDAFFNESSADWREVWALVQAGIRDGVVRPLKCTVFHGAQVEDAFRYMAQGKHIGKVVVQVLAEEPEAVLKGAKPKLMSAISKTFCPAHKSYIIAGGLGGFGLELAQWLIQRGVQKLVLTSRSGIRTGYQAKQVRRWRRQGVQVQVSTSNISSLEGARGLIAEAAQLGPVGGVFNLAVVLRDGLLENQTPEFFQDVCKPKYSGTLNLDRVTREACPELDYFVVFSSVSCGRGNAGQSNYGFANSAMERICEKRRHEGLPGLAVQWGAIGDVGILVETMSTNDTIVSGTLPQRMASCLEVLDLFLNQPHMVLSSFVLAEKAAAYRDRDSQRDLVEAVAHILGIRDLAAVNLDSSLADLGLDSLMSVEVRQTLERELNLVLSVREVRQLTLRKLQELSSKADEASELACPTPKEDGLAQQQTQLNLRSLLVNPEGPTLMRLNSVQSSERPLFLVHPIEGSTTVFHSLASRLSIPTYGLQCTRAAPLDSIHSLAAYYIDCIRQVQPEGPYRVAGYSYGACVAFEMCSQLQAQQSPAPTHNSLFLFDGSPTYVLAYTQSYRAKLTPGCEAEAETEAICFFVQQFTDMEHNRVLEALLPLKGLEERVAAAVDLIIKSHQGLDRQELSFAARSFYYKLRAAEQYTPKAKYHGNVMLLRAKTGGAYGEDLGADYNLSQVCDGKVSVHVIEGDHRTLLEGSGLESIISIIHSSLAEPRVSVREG
compound,measurement,setting,value
CCOP(=S)(OCC)Oc1nc(Cl)n(C(C)C)n1,outcome,[1],inactive
same,AC50,[2],35.8 µM (active)
same,outcome,[3],inactive
same,outcome,[4],inactive
same,outcome,[5],inactive
same,AC50,[6],30.5 µM (active)
same,outcome,[7],inactive
same,outcome,[8],inactive
same,outcome,[9],inactive
same,outcome,[10],inactive
same,AC50,[11],24.7 µM (active)
same,AC50,[12],9.25 µM (active)
same,outcome,[13],inactive
same,outcome,[14],inactive
same,outcome,[15],inactive
CCOc1nc(C(Cl)(Cl)Cl)ns1,outcome,[1],inactive
same,outcome,[2],inactive
same,outcome,[16],inactive
same,outcome,[17],inactive
same,outcome,[6],inactive
same,AC50,[7],1.11 µM (active)
same,outcome,[8],inactive
same,AC50,[9],1.18 µM (active)
same,outcome,[10],inactive
same,AC50,[11],0.644 µM (active)
same,AC50,[12],1.44 µM (active)
same,AC50,[13],0.912 µM (active)
same,AC50,[15],1.49 µM (active)
COCC(=O)N(c1c(C)cccc1C)C(C)C(=O)OC (configuration not stated),outcome,[1],inactive
same,outcome,[2],inactive
same,outcome,[16],inactive
same,outcome,[17],inactive
same,outcome,[5],inactive
same,outcome,[6],inactive
same,AC50,[7],0.0815 µM (active)
same,outcome,[8],inactive
same,outcome,[9],inactive
same,outcome,[10],inactive
same,outcome,[11],inactive
same,outcome,[12],inactive
same,outcome,[13],inactive
same,outcome,[15],inactive
same,outcome,[18],inactive
COCc1cnc(C2=NC(C)(C(C)C)C(=O)N2)c(C(=O)O)c1 (configuration not stated),outcome,[1],inactive
same,outcome,[2],inactive
same,outcome,[19],inactive
same,outcome,[3],inactive
same,outcome,[4],inactive
same,outcome,[16],inactive
same,outcome,[17],inactive
same,outcome,[5],inactive
same,outcome,[6],inactive
same,outcome,[7],inactive
same,outcome,[8],inactive
same,outcome,[9],inactive
same,outcome,[10],inactive
same,outcome,[11],inactive
same,AC50,[12],65.5 µM (active)
same,outcome,[13],inactive
same,outcome,[14],inactive
same,outcome,[20],inactive
same,outcome,[15],inactive
O=C(Nc1ccccc1-c1ccc(Cl)cc1)c1cccnc1Cl,outcome,[1],inactive
same,outcome,[2],inactive
same,outcome,[3],inactive
same,outcome,[4],inactive
same,outcome,[16],inactive
same,outcome,[17],inactive
same,outcome,[5],inactive
same,outcome,[6],inactive
same,outcome,[7],inactive
same,outcome,[8],inactive
same,outcome,[9],inactive
same,outcome,[10],inactive
same,outcome,[11],inactive
same,AC50,[12],52.5 µM (active)
same,outcome,[13],inactive
same,outcome,[14],inactive
same,outcome,[15],inactive
same,outcome,[18],inactive
CCNP(=S)(OC)O/C(C)=C/C(=O)OC(C)C (configuration not stated),AC50,[1],61.8 µM (active)
same,outcome,[2],inactive
same,AC50,[3],50 µM (active)
same,outcome,[4],inactive
same,outcome,[16],inactive
same,outcome,[17],inactive
same,outcome,[5],inactive
same,AC50,[6],36.3 µM (active)
same,outcome,[7],inactive
same,outcome,[8],inactive
same,outcome,[9],inactive
same,outcome,[10],inactive
same,outcome,[11],inactive
same,AC50,[12],14.3 µM (active)
same,outcome,[13],inactive
same,outcome,[15],inactive
same,outcome,[18],inactive
O=C1C2CC=CCC2C(=O)N1SC(Cl)(Cl)Cl (configuration not stated),outcome,[1],inactive
same,outcome,[2],inactive
same,outcome,[16],inactive
same,outcome,[17],inactive
same,outcome,[5],inactive
same,AC50,[6],70.9 µM (active)
same,outcome,[7],inactive
same,outcome,[8],inactive
same,outcome,[9],inactive
same,outcome,[10],inactive
same,outcome,[11],inactive
same,AC50,[12],38.8 µM (active)
same,outcome,[13],inactive
same,outcome,[15],inactive
same,outcome,[18],inactive
